# HCMV antiviral = qHTS Assay for inhibitors of the human cytomegalovirus (HCMV); HFF cells, HCMV-luciferase reporter, 72 h; hits give low values; activity change, negative = inhibition, % at 57.5 µM; 410,000 compounds, 4.5% hits; AID 1259415, 2018; in the data active means activity change below about -60%; inconclusive means no clear call, values can overlap the other calls; inactive means above about -39%; further: on the % scale 0 is the no-effect control and ±100 the full control effect
#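 Two-dose cell screen: HFF monolayers treated with compounds and infected with luciferase-expressing HCMV at 1 PFU/cell, 72 h at 37C, then lysed for luciferase measurement.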
# Shiga inhibitor = A qHTS for Small Molecule Inhibitors of Shiga Toxin; Vero cells, Shiga toxin protein synthesis inhibition reporter; inhibition, % at 38.7 µM; 290,000 compounds, 9.2% hits; AID 2315, 2010; in the data active means inhibition mostly above about 28%, no sharp cut-off; inactive means mostly below about 43%; further: 0% is about no effect
# CHX counter = Cycloheximide Counterscreen for Small Molecule Inhibitors of Shiga Toxin; cell reporter, cycloheximide protein synthesis inhibition counterscreen; max response, %; 300,000 compounds, 12% hits; in the data active means max response mostly above about 13%, no sharp cut-off; inactive means mostly below about 14%; further: read at 38.3 µM for the half of the compounds with a filed dose; 0% is about no effect
# HCV inhibitor = qHTS Assay for Inhibitors of Hepatitis C Virus (HCV); Huh7.5.1 HCVcc-Cre infection, luciferase reporter, 44 h; AID 651820, 2012; 340,000 compounds, 3.4% hits; Potency, µM (top dose mostly 41.8 µM), for inactives: top-dose activity change, negative = inhibition, usual class: inhibitors; further: potency means the concentration at half of the fitted maximal effect; on the % scale 0 is the no-effect control and ±100 the full control effect
#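 Seed cells (1,000/well) for 4 h; treat with compound and infect with HCVcc-Cre, moi about 0.5. Incubate 44 h, then detect luciferase activity.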
# Pf growth 48h = Primary qHTS for delayed death inhibitors of the malarial parasite plastid, 48 hour incubation; P. falciparum luciferase growth in erythrocytes, 48 h; Potency, µM (series often up to 28.7 µM), without a hit: at the highest dose activity change, negative = inhibition, actives largely listed as inhibitors; 310,000 compounds, 5.9% hits; AID 504832, 2011; further: potency means the concentration at half of the fitted maximal effect; on the % scale 0 is the no-effect control and ±100 the full control effect
#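 Firefly luciferase activity from engineered P. falciparum reports growth; inhibitors lower the luminescent signal. Cultures contained 2% hematocrit erythrocytes at 0.1% final parasitemia.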
# Pf growth 96h = Primary qHTS for delayed death inhibitors of the malarial parasite plastid, 96 hour incubation. P. falciparum luciferase reporter growth, 96 h. AID 504834, 2011. 320,000 compounds, 6.9% hits. Potency, µM (highest dose often 28.7 µM), without a hit: at the top dose activity change, negative = inhibition, most hits filed as inhibitors; further: potency means the concentration at half of the fitted maximal effect; on the % scale 0 is the no-effect control and ±100 the full control effect
#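 Two parasite generations (96 h, 37 C, 5% CO2) of compound exposure in infected erythrocytes (0.05% parasitemia, 2% hematocrit). Luciferase-reporter P. falciparum; decreased luminescence indicates inhibited growth, aimed at apicoplast-acting delayed death.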
# * marks the source's active call; other numbers are inactive results; ? = inconclusive; / = not tested or not shown; [ ] = remark or other dose. Sampled rows, rich in hits. Any-hit rate of the full collection: about 21%. Unless noted, the call rests on the fitted dose curve; in most records, active means well fitted inhibition curve with a large enough effect; inconclusive means small, poorly fitted or top-dose-only effect, or another doubt; inactive means no such curve, though single readings can be large or run the other way.
SMILES,HCMV antiviral,Shiga inhibitor,CHX counter,HCV inhibitor,Pf growth 48h,Pf growth 96h
N/C(Cc1nc(-c2ccc(Cl)cc2)cs1)=N/O,7,40*,41*,-14%,151%,60%
O=C(Nc1ccc(F)c(Cl)c1)C1CCCCC1,-38,/,/,?,9%,-9%
Cc1cnc(C(=O)Nc2nnc(C3CC3)s2)cn1,52,23,32*,12%,27%,46%
O=C(Nc1ccc(F)c(Cl)c1)N1CC=C(c2c[nH]c3ccccc23)CC1,0,/,/,/,/,/
O=C(Cc1ccc(Cl)cc1)Nc1ccc(-c2nnc(-c3ccco3)o2)cc1,1,15,-2,?,?,75%
CCn1c(C)nc2cc(C(=O)N=Nc3c(O)[nH]c4c(C)cc(C)cc34)ccc21,-37,8,4,8%,9.3µM*,6.6µM*
CCN(CC)C(=O)c1ccc(-c2nnc(Nc3ccc(C(=O)NC)cc3)c3ccccc23)cc1,-22,3,-3,-22%,-61%,?
CCc1ccccc1NC1c2ccccc2C(=O)N1Cc1ccco1 (stereo unspecified),8,-16,-4,-6%,-16%,270%
Cc1ccnc(NC(=O)c2ccc(NC(=O)CC3SC(N4CCCC4)=NC3=O)cc2)c1 (stereo unspecified),16,/,/,-2%,?,?
CC1CC(C)CN(S(=O)(=O)c2ccc(C(=O)OCC(=O)Nc3ccccc3)cc2)C1 (stereo unspecified),-2,/,/,/,/,/
O=C(CCSCc1ccccc1Cl)N1CCN(c2cccc(Cl)c2)CC1,7,-5,-2,?,22%,43%
COc1cc2oc(=O)c(CC(=O)N3CCCCC3)c(C)c2cc1Cl,-5,/,/,/,/,/
COc1ccc(S(=O)(=O)Nc2ccc(F)c(F)c2)cc1C(=O)N1CCOCC1,26,-10,-1,3%,13%,15%
COc1cc(CCCN2C(=S)NC[C@H]2Cc2ccc(O)cc2)cc(OC)c1OC,-13,-8,1,11µM*,10%,-1%
CN1CCN(C(=O)c2ccc(COc3ccc(Cl)cc3Cl)cc2)CC1,-1,-7,13,?,?,43%
CC1CCc2c(sc3nc(CSc4nnnn4C)[nH]c(=O)c23)C1 (stereo unspecified),-11,26,18*,-13%,19%,33%
ClC(Cl)(c1nnnn1-c1ccccc1)c1nnnn1-c1ccccc1,-19,-7,8,?,4%,?
COC(=O)c1nc(NC(C)=O)n[nH]1,/,-16,-3,/,-12%,?
Cc1cccc2c1nc(-c1ccccc1)n1cnnc21,-69*,-10,-1,-2%,8%,41%
CN(C)Cc1c(C(=O)Nc2ccccc2)[nH]c2ccccc12,16,/,/,-13%,2.9µM*,9.3µM*
C/C=C\C=C\C(=O)N1CC2(CC(c3cccc(NC(=O)COc4ccc(Cl)cc4)c3)=NO2)C[C@H]1C(N)=O (stereo partly specified),-12,2,-6,-23%,13µM*,10µM*
O=C(/C=C/c1ccc(F)cc1)NCc1ccco1,13,94*,46*,-2%,6%,8%
C/C(=N\NC(=O)CCc1c[nH]c2ccccc12)c1ccc([N+](=O)[O-])cc1,-21,13,-4,-25%,-11%,31%
CCOC(=O)c1nn(-c2ccc(F)cc2)c(C)c1C(C)=O,-79*,-20,9,8%,3%,/
O=C(NCc1ccccc1)NC1CCS(=O)(=O)C1 (stereo unspecified),-6,37,0,-7%,9%,12%
SMILES,HCMV antiviral,Shiga inhibitor,CHX counter,HCV inhibitor,Pf growth 48h,Pf growth 96h
CSCCC(=O)N1CCCC(CO)(CCCc2ccccc2)C1 (stereo unspecified),43,8,12,3%,-23%,0%
CCOC(=O)C1CCN(c2c(C(=O)c3ccc(C)cc3)cnc3ccc(F)cc23)CC1,-8,/,/,/,/,/
COc1ccc(OCC(=O)N2CCC(Cc3ccccc3)CC2)cc1,-1,19,-2,-5%,-23%,?
COc1ccc(NC(=O)C2CCCN(S(=O)(=O)c3ccc(-n4cnnn4)cc3)C2)cc1 (stereo unspecified),-24,-4,-5,-8%,3%,?
C/C(=N/NC(=O)C1CCCC1)c1ccc(NC(=O)C(F)(F)F)cc1,-7,32,19*,/,3%,?
COC(=O)C1=C(C)N(CCCC(=O)O)C(=O)NC1c1ccccc1OS(=O)(=O)c1ccc([N+](=O)[O-])cc1 (stereo unspecified),2,/,/,7%,/,/
O=C(NCC(=O)N1CCOCC1)c1ccccc1,-5,55*,15*,7%,56%,41%
COc1ccc(-n2c(SCC(=O)Nc3cc(C)on3)nc3c([nH]c4ccccc43)c2=O)cc1,-13,6,-4,0%,?,?
Cc1c(N2C(=O)/C(=C/c3ccc(N(C)C)cc3)N(C)C2=S)c(=O)n(-c2ccccc2)n1C,-20,/,/,-9%,/,/
O=C(Nc1ccc(Cl)cc1)OCCn1nnnc1C(c1ccccc1Cl)N1CCOCC1 (stereo unspecified),-17,28,9,?,15µM*,?
Cn1c(=O)cc(Nc2ccccc2)[nH]c1=O,-19,/,-1,-14%,7%,?
Cc1cc(OCc2cc(C(=O)NC(C)c3c(C)nn(C)c3C)no2)cc(C)c1Cl (stereo unspecified),?,111*,41*,11µM*,-21%,?
COc1ccccc1NS(=O)(=O)c1cccc(C(=O)NCC(c2ccco2)N2CCCC2)c1 (stereo unspecified),0,/,/,?,12µM*,15µM*
COc1cccc(NC(=O)c2cnsn2)c1,/,140*,44*,9%,/,148%
CCS(=O)(=O)n1nc(-c2ccco2)nc1SC,-12,42,7,14%,?,-20%
